The values that follow come from PubChem BioAssay (Tox21).

Several values for one entry are separate records, joined by “and”; a condition that tells them apart may be missing. Identical values can stand only once. Inconclusive results are not listed. Entries that show only a call come without a potency. The source holds several records for some structures; these can differ, active in one and inactive in another. Activity calls are given as the source filed them. Calls come from the whole dose curve; as a rule, active = well fitted cell-killing curve with a large enough effect in the repeat runs; inconclusive = weak or mixed curves, or effect the other way; inactive = no such curve, though single readings can be large or run the other way.
Potency is the fitted concentration of half-maximal effect.

A short description of the assay: qHTS assay for identifying genotoxic compounds that show differential cytotoxicity against isogenic chicken DT40 cell lines with known DNA damage response pathways - Rev3 mutant cell line (AID 743014). Note: nearly all actives have a fitted effect of over 55% in size. Conditions: chicken DT40 Rev3-/- viability, CellTiter-Glo, 40 h; series mostly up to 68.4 µM; activity, negative = cytotoxicity: at the top concentration.
As to `CC(=O)c1ccccc1`, the Potency result was “inactive”.

On to `COS(C)(=O)=O`, for which the “activity, negative = cytotoxicity” value was 1.43% (inactive).

As to `OC[C@H]1O[C@@](CO)(O[C@H]2O[C@H](CO)[C@@H](O)[C@H](O)[C@H]2O)[C@@H](O)[C@@H]1O`, the Potency result was “inactive”.

Consider `O=C(O)CC(C(=O)O)C(CC(=O)O)C(=O)O` (stereo not given), for which the Potency result was “inactive”.

Take `COCCCOc1ccnc(CS(=O)c2nc3ccccc3[nH]2)c1C` (stereo not given): the Potency is 29.8 µM (active) and 24.2 µM (active).

For `CC(C)c1ccc(S(=O)(=O)O)cc1`, the Potency result is “inactive”.

As for `CCCSc1ccc2nc(NC(=O)OC)[nH]c2c1`, the Potency was 359 nM (active) and 969 nM (active).

For `CCN(CC)CCCC(C)Nc1ccnc2cc(Cl)ccc12` (stereo not given), the Potency was 13.3 µM (active) and 2.66 µM (active).

Turning to `O=P(OC(CCl)CCl)(OC(CCl)CCl)OC(CCl)CCl`, the Potency was 30.5 µM (active) and 19.3 µM (active).

Consider `CC1CCC2CC1C2(C)C` (stereo not given), for which the Potency entry is “inactive”.

As to `O=C(Oc1ccccc1)c1ccccc1`, the Potency entry is “inactive”.

Take `COc1ccc(Nc2ccccc2)c(C)c1`: the “activity, negative = cytotoxicity” value was 1.28% (inactive).

For the compound `O=C1CCC(N2C(=O)c3ccccc3C2=O)C(=O)N1` (stereo not given), the “activity, negative = cytotoxicity” value is 3.2% (inactive).

For the compound `CCCCCC/C(C=O)=C\c1ccccc1`, the “activity, negative = cytotoxicity” value was -6.33% [at 95 µM] (inactive).

`CC1=C(C)S(=O)(=O)CCS1(=O)=O`: the Potency was 68.6 µM (active).

As for `COc1ccc(Cl)cc1C(=O)NCCc1ccc(S(=O)(=O)NC(=O)NC2CCCCC2)cc1`, the “activity, negative = cytotoxicity” value is 10.1% (inactive).

Turning to `O=C(O)c1ccc(C(=O)O)cc1`, the Potency result was “inactive”.

For the compound `CCc1ccc(CCOc2ccc(CC3SC(=O)NC3=O)cc2)nc1` (stereo not given), the Potency entry was “inactive and 68.6 µM (active)”.

`Cc1occc(=O)c1O`: the Potency result is “inactive”.

Take `Cc1ccc2oc(=O)ccc2c1`: the Potency entry is “inactive”.

Turning to `CN(C)CCCN`, the Potency result was “inactive”.

`c1ccc2c(c1)ccc1ccccc12`: the Potency is 68.6 µM (active).

Regarding `C#C[C@]1(O)CC[C@H]2[C@@H]3CCC4=CC(=O)CC[C@@H]4[C@H]3CC[C@@]21C`, the Potency result was “inactive and 27.3 µM (active)”.

In the case of `CCCC(C)=O`, the Potency result is “inactive”.

On to `Cc1ccc(S(N)(=O)=O)cc1`, for which the Potency entry was “inactive”.

`c1c[nH]cn1`: the Potency entry was “inactive”.

`CCN(CC)c1ccc(C(=O)c2ccccc2C(=O)O)c(O)c1`: the Potency result was “inactive”.

As for `CC1=CCC2CC1C2(C)C` (stereo not given), the Potency result was “inactive”.

As to `O=C(O)CCCCCCCCCCC(=O)O`, the Potency entry is “inactive”.

Take `Fc1ccc(Br)cc1`: the Potency entry was “inactive”.
